Activity calls are given as the source filed them.
Legend:
[1] = binders of probe aFSTL3 on microarray, primary screen, stem cell growth factor project, biochemical, small-molecule microarray, fluorescence 635/667 (AID 1064); conditions: higher = more signal;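 further: measures binding of the biotinylated anti-FSTL3 antibody to printed compounds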
[2] = binders from COS7 lysate, DM2A8 probe, primary screen, torsin A project, cell lysate, small-molecule microarray, fluorescence 635/667 (AID 1065); conditions: higher = more signal, COS7 lysate expressing mutant human TOR1A
[3] = binders of probe aFGF2 on microarray, primary screen, stem cell growth factor project, biochemical, small-molecule microarray, fluorescence 635/667 (AID 1067); conditions: higher = more signal;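 further: measures binding of biotinylated aFGF2 protein to printed compounds on slides; z-score merges feature fluorescence and signal-to-noise across triplicate slides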
[4] = binders of probe aFGF10 on microarray, primary screen, stem cell growth factor project, biochemical, small-molecule microarray, fluorescence 635/667 (AID 1071); conditions: higher = more signal;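 further: score merges 667 nm spot intensity and signal to noise from triplicate slides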
[5] = target: Neurogenic locus notch homolog protein 2 (Homo sapiens) (UniProt Q04721); experiment: Notch2 binders on small-molecule microarrays, primary screen, biochemical, small-molecule microarray, 635 nm fluorescence, stem cell growth factors (AID 1073); conditions: Notch2 binding, higher = more signal
[6] = target: Pro-neuregulin-1, membrane-bound isoform (Homo sapiens) (UniProt Q02297); experiment: NRG1 binders on small-molecule microarrays, primary screen, psychiatric disease protein project, biochemical, small-molecule microarray, fluorescence 635/667 (AID 1075); conditions: NRG1 binding, 635 nm fluorescence, higher = more signal;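 further: score combines 667 nm spot fluorescence with signal to noise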
[7] = system: Neuregulin-1 EGF-like domain; experiment: binders of neuregulin-1 EGF-like domain, primary screen, biochemical, small-molecule microarray, 635 nm fluorescence (AID 1081); conditions: small-molecule microarray binding, higher = more signal;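 further: binding of the protein to compounds printed on small-molecule microarray slides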
[8] = FRG1 promoter luciferase signal modulators, primary screen, FRG1 inhibition for FSHD, cell-based, C2C12 myotubes, firefly/Renilla luciferase, luminescence (AID 1084); conditions: higher = more signal, called active from +8 up or from −8 down
[9] = binders of probe aFST on microarray, primary screen, stem cell growth factor project, biochemical, small-molecule microarray, fluorescence 635/667 (AID 1086); conditions: higher = more signal;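 further: score merges 667 nm fluorescence with signal-to-noise of each printed compound spot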
[10] = binders of probe aHhip on microarray, primary screen, stem cell growth factor project, biochemical, small-molecule microarray, fluorescence 635/667 (AID 1087); conditions: higher = more signal;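 further: score merges spot fluorescence at 667nm with spot signal to noise ratio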
[11] = system: PRMT1 (protein arginine N-methyltransferase 1); experiment: PRMT1 binders on small-molecule microarrays, primary screen, biochemical, small-molecule microarray, 635 nm fluorescence (AID 1088); conditions: small-molecule microarray binding, higher = more signal;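 further: binding of Prmt1 protein to compounds spotted on small-molecule microarray slides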
[12] = yeast growth modulation, basal conditions, primary screen, YJM789 clinical isolate, OD600, 24 h (AID 1089);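 further: growth of clinical yeast isolate S. cerevisiae YJM 789 seeded 1000 cells per well; test concentration not given here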; conditions: S. cerevisiae YJM789 growth, higher = more signal, called active from +8 up or from −8 down
[13] = fission yeast growth modulation, primary screen, strain 972, OD600, 24 h, no modulator (AID 1090);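 further: basal condition with compound alone and no growth modifier present; test concentration not given here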; conditions: S. pombe 972 growth, higher = more signal, called active from +8 up or from −8 down
[14] = S. cerevisiae growth modulation with rapamycin, primary screen, strain BY4716, OD600, 96 h (AID 1091); conditions: higher = more signal, called active from +8 up or from −8 down; further: test concentration not given here
[15] = target: Torsin-1A-interacting protein 2 (Homo sapiens) (UniProt Q8NFQ8); experiment: LULL1 binders on small-molecule microarray, primary screen, cell lysate, human LULL1 lysate, 635/667 nm fluorescence (AID 1092); conditions: hLULL1 lysate binding, 635 nm fluorescence, higher = more signal;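 further: probe is lysate of COS7 cells overexpressing human LULL1; score merges per-feature 667 nm fluorescence with signal-to-noise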
[16] = E. coli growth modulation, two-sided OD650, primary screen, E. coli filamentation project, strain DRC41, 24 h (AID 1093); conditions: OD650, 24 h, higher = more signal, called active from +8 up or from −8 down;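 further: MC1000 strain lacking acrAB efflux and sulA so SOS filamentation is blocked; test concentration not given here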
[17] = small-molecule microarray binders of probe aLefty2, primary screen, biochemical, biotinylated probe, 635/667 nm fluorescence (AID 1094); conditions: higher = more signal;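 further: score merges spot fluorescence near 667 nm with spot signal-to-noise ratio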
[18] = system: Noggin (protein binding on small-molecule microarray); experiment: Noggin binders on small-molecule microarray, primary screen, biochemical, 635/667 nm fluorescence (AID 1095); conditions: 635 nm fluorescence, higher = more signal;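 further: score merges 667 nm feature fluorescence with signal to noise over triplicate slides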
[19] = target: Neurogenic locus notch homolog protein 3 (Homo sapiens) (UniProt Q9UM47); experiment: NOTCH3 binders on small-molecule microarray, primary screen, biochemical, 635/667 nm fluorescence (AID 1096); conditions: NOTCH3 binding, 635 nm fluorescence, higher = more signal
[20] = small-molecule microarray binders of probe aEGFR, primary screen, biochemical, biotinylated probe, 635/667 nm fluorescence (AID 1097); conditions: higher = more signal;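 further: probe is a biotinylated anti-EGFR antibody binding compounds printed on slides; score combines fluorescence near 667 nm and signal to noise of each spot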

Sequence of Neurogenic locus notch homolog protein 3 (Homo sapiens) (Q9UM47 whole entry, looked up): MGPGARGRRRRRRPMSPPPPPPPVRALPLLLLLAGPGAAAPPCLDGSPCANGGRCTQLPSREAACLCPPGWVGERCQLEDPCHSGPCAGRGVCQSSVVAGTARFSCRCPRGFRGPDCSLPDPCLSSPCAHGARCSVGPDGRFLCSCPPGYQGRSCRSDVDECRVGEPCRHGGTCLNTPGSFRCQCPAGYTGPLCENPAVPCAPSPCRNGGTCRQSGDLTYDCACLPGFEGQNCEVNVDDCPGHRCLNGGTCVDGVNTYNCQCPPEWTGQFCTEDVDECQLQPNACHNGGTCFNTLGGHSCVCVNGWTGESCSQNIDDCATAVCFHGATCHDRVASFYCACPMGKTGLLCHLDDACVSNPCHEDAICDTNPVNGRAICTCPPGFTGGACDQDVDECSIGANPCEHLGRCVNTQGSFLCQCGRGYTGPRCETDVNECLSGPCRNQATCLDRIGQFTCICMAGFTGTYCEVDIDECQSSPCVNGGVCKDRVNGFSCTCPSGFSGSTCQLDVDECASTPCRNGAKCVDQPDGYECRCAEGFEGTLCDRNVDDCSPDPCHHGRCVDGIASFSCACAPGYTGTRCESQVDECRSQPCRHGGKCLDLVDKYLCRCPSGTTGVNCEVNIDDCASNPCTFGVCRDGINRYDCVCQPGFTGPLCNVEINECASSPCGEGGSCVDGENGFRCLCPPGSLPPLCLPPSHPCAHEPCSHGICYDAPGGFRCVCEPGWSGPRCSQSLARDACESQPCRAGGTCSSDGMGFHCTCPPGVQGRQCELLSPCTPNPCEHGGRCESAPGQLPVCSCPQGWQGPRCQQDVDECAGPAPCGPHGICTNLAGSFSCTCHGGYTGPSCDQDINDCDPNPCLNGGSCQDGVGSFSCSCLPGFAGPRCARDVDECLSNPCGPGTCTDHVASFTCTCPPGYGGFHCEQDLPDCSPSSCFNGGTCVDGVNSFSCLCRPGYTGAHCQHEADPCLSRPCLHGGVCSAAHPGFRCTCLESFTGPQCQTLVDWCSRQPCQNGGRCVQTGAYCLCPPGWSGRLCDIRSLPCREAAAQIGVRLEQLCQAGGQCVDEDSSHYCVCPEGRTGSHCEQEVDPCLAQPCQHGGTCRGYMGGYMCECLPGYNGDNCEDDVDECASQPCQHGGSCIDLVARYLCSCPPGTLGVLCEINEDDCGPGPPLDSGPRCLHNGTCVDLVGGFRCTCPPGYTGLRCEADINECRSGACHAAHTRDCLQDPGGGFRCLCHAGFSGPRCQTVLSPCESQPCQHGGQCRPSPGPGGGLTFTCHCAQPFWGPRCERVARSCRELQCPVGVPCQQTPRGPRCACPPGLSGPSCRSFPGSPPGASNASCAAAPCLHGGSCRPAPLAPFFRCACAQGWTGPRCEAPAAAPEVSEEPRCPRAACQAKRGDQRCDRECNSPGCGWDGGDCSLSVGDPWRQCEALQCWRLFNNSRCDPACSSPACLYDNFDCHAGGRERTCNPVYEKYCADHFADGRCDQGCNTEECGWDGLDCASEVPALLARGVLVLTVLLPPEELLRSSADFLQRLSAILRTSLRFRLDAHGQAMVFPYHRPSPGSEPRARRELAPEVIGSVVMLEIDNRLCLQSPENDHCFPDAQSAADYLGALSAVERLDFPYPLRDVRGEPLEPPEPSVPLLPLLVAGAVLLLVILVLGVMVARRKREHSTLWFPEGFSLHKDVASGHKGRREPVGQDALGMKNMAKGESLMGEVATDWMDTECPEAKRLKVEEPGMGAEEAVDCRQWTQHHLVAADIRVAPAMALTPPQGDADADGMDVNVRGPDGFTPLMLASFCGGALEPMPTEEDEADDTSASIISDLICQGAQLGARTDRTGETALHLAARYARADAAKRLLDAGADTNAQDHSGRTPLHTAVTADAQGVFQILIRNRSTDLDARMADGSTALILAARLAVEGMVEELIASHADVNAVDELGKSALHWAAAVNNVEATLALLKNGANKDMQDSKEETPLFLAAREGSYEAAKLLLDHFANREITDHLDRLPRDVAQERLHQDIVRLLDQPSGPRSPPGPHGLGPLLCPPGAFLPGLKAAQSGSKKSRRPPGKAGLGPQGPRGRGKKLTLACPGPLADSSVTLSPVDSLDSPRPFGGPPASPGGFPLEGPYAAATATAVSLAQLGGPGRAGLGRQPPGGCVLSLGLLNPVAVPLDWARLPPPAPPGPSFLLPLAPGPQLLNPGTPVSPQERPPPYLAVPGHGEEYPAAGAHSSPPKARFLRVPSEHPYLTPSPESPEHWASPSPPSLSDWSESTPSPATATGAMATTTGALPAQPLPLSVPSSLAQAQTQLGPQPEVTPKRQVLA
Sequence of Torsin-1A-interacting protein 2 (Homo sapiens) (Q8NFQ8 whole entry, looked up): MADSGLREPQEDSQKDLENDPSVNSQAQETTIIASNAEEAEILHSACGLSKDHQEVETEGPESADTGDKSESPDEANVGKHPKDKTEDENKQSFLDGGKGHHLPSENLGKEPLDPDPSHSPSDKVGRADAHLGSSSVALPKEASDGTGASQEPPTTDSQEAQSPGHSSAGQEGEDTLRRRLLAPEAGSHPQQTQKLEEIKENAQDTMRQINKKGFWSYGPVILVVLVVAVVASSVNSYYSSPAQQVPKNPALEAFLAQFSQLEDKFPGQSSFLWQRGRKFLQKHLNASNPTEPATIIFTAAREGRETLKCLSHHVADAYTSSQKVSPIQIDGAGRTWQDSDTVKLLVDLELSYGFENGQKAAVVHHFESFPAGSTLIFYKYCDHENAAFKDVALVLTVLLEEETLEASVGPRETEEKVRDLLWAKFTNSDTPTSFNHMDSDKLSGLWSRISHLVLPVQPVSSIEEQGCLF
Sequence of Pro-neuregulin-1, membrane-bound isoform (Homo sapiens) (Q02297 whole entry, looked up, the tested form may be a part, canonical isoform): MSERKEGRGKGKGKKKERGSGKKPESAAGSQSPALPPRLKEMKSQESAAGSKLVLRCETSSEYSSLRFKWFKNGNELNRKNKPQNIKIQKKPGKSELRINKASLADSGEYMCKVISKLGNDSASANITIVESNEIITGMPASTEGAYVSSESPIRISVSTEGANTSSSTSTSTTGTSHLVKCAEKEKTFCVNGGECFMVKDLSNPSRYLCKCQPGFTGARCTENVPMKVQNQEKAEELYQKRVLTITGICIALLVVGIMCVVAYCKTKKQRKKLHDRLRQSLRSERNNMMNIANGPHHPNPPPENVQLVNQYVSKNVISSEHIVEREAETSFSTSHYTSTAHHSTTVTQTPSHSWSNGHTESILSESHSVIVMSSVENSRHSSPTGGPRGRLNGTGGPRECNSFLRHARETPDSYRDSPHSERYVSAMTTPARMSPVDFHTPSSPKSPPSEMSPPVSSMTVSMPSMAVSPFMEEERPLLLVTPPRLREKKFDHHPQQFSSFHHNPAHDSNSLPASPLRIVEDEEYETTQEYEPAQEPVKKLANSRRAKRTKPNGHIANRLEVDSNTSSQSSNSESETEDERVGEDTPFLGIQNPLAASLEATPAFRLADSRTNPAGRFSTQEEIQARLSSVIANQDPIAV

SMILES | composite z-score [1] | composite z-score [2] | composite z-score [3] | composite z-score [4] | composite z-score [5] | composite z-score [6] | composite z-score [7] | z-score [8] | composite z-score [9] | composite z-score [10] | composite z-score [11] | z-score [12] | z-score [13] | z-score [14] | composite z-score [15] | z-score [16] | composite z-score [17] | composite z-score [18] | composite z-score [19] | composite z-score [20]
C[C@@H]1ON(c2ccc(I)cc2)[C@H](c2ccc(OC(=O)OC(C)(C)C)cc2)[C@H]1C(=O)N1C(=O)OC[C@H]1Cc1ccccc1 | -0.478 | 0.0988 | -0.175 | 0.253 | 0.756 | 0.178 | 0.492 | 3.7 (inactive) | 0.238 | -0.0672 | 1.35 | -0.0865 (inactive) | -1.73 (inactive) | 1.9 (inactive) | 2.08 | 1.77 (inactive) | -0.0736 | 0.447 | 1.02 | -0.0351
COC(=O)C(CC#Cc1ccc2c(c1)[C@]1(C(=O)N2)[C@H](c2ccc(OCCO)cc2)N2[C@H](c3ccccc3)[C@H](c3ccccc3)OC(=O)[C@H]2[C@@H]1C(=O)N1CCN(c2ncccn2)CC1)C(=O)OC | -0.505 | 1.01 | 0.0275 | 1.12 | 1.51 | 0.746 | 1.27 | 1.45 (inactive) | 0.643 | 0.386 | 1.55 | 0.722 (inactive) | 1.82 (inactive) | 3.83 (inactive) | 2.31 | -0.0711 (inactive) | 0.0971 | 1.36 | 1.05 | 0.153
O=C1C2C=CC(C(O)C=Cc3ccc([N+](=O)[O-])cc3)N(Nc3ccccc3)C2C(=O)N1c1ccccc1 (stereo not given) | -0.134 | -0.0552 | 0.183 | 0.995 | 1.59 | 1.7 | 0.967 | -0.028 (inactive) | 1.22 | -0.0237 | 1.33 | 0.431 (inactive) | 0.102 (inactive) | -0.19 (inactive) | 2.78 | -0.608 (inactive) | 0.349 | 0.505 | 1.04 | -0.0238
CCOC(=O)C=Cc1ccccc1O | -0.13 | 0.0396 | -0.0156 | 0.205 | 0.578 | -0.0345 | 0.614 | 0.911 (inactive) | 0.245 | -0.0003 | 0.697 | -23.9 (active) | -9.67 (active) | -1.89 (inactive) | 1.44 | 0.354 (inactive) | -0.0432 | -0.0491 | 0.947 | 0.0594
CC(C)(C)OC(=O)CC[C@]1(C(=O)N2CCCCC2)COC(c2ccc(OCCCO)cc2)=N1 | 0.161 | 1.05 | 0.0159 | 1.2 | 1.6 | 1.35 | 1.15 | -2.51 (inactive) | 0.372 | 0.0373 | 1.47 | -1.1 (inactive) | -0.878 (inactive) | -1.57 (inactive) | 3.57 | 0.992 (inactive) | 0.066 | 0.318 | 0.79 | -0.0139
COc1ccc([Si](C)(C)[C@@H]2[C@@H](CC(=O)N3Cc4ccccc4C[C@H]3CO)O[C@]3(C(=O)N(c4ccccc4)c4ccccc43)[C@H]2C)cc1 | 0.485 | 1.02 | 0.411 | 0.934 | 0.627 | 2.35 | 1.16 | -3.5 (inactive) | 1.43 | 0.433 | 1.41 | 1.18 (inactive) | 1.4 (inactive) | 2.93 (inactive) | 1.88 | 0.774 (inactive) | 0.541 | 1.71 | 1.05 | 0.13
COCCOC(=O)N1C(=O)[C@@]2(c3cc(C#CCCO)ccc31)[C@H](C(=O)N1CCCCCCC1)[C@H]1C(=O)O[C@H](c3ccccc3)[C@H](c3ccccc3)N1[C@@H]2c1ccccc1OCCO | 3.32 | 0.659 | 0.688 | 0.473 | 1.43 | 1.85 | 1.18 | 0.253 (inactive) | 3.07 | 0.891 | 1.54 | 0.658 (inactive) | -2.09 (inactive) | 1.93 (inactive) | 4 | -0.452 (inactive) | 1.47 | 1.76 | 1.07 | 0.89
C=C(C(=O)CC[C@@H](OC(=O)c1ccccc1-c1ccccc1C(=O)O)c1ccccc1OCCO)C(C)C | -0.248 | 0.95 | -0.113 | 0.858 | 0.493 | 0.0729 | 0.838 | 0.16 (inactive) | 0.111 | 0.233 | 1.55 | -1.28 (inactive) | -0.832 (inactive) | -1.88 (inactive) | 1.14 | 0.293 (inactive) | -0.0617 | 1.36 | 1.05 | -0.112
C=CCC(OC(C)=O)[C@@H]1[C@@H](N(Cc2ccc(-c3ccccc3)cc2)C(=O)Cc2ccc(F)cc2)c2cc(OCCCO)ccc2N1C(=O)Cc1ccc2ccccc2c1 (stereo not given in full) | -0.0873 | -0.286 | -0.0271 | -0.214 | -0.821 | -0.0447 | -0.84 | 0.0197 (inactive) | 0.252 | -0.0047 | -0.848 | -0.106 (inactive) | 0.412 (inactive) | 0.0926 (inactive) | 2.46 | 0.708 (inactive) | 0.385 | 0.115 | 0.151 | -0.0828
C=C(COC)C(=O)CC[C@H](OC(C)=O)c1ccc(OCCO)cc1 | -0.198 | -0.722 | -0.0533 | 1.21 | -0.189 | -0.0732 | 1.1 | 1.08 (inactive) | 0.375 | -0.191 | 1.44 | 0.389 (inactive) | -2.5 (inactive) | -1.06 (inactive) | -0.451 | 1.39 (inactive) | -0.211 | 1.93 | 0.711 | -0.0387
